Results as given in PubChem BioAssay (EPA / NIEHS).
Records with an inconclusive call do not appear. Active and inactive are the calls of the source. The calls were made as follows, unless noted: active = hit-call score of the fitted dose curve at least 0.9, where 1 is the maximum; inconclusive = response in the unintended direction; inactive = score below 0.9.

What was measured:
[1] = VALA_MIGHUV2_Bcatenin: VALA Sciences human Umbilical Vein Endothelial Cell Migration (MIGHUV) Assay, Nuclear Translocation of beta-Catenin after Recovery (AID 2284315)
Method: VALA_MIGHUV2_BCatenin is a cell-based, multiplexed assay that uses umbilical vein-derived endothelial cells (HUVEC). Measurements were taken 24 hours after chemical dosing in a 96-well plate.VALA_MIGHUV2_Bcatenin is the one of two assay components measured from the VALA_MIGHUV2 assay. It is designed to make measurements of nuclear translocation of CTNB, a form of morphology reporter, as detected with fluorescence intensity signals by HCS Fluorescent Imaging technology.Data from the assay component VALA_MIGHUV2_BCatenin was analyzed at the endpoint, VALA_MIGHUV2_BCatenin, in the positive analysis fitting direction relative to DMSO as the negative control and baseline of activity. Using a type of morphology reporter, gain-of-signal activity can be used to understand developmental effects. To generalize the intended target to other relatable targets, this assay endpoint is annotated to the neurodevelopment intended target family, where the subfamily is migration.
Cells were seeded on 384-well microplates (day-0) at a density of 9000 cells per well for detection of wound area recovery or 4000 cells per well for detection of beta-catenin (CTNB) immunoreactivity and incubated in Endothelial Cell Growth Medium (CAI, San Diego; catalog 211-500). After 24 hours of culture, the HUVEC plates were scratched using a custom scratch head with the Bravo liquid handling system. […]

[2] = VALA_MIGHUV1_ScratchOnly_CellCount: Viability Assessment in the VALA Sciences human Umbilical Vein Endothelial Cell Migration (MIGHUV) Assay, Scratch Wound Inhibited Recovery (AID 2284327)
Method in brief: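 Hoechst-stained nuclei in the scratch wound were counted by high-content imaging after a 24 h recovery period. Scratched HUVEC monolayers received 6-point concentration series, triplicate, in 0.1% DMSO, fit against DMSO.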

IYD (gene 389434) = experiment: CCTE_GLTED_hIYD: CCTE's human Iodotyrosine Deiodinase (xIYD) Inhibition Assay, Great Lakes Toxicology and Ecology Division (GLTED) Lab (AID 2284317);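 also: cell-free human IYD enzyme made in baculovirus insect cells; iodide freed from monoiodotyrosine measured by cerium arsenite color change at 420 nm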
Method in brief: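 Deiodination of MIT by insect-cell-produced human IYD is measured after a 3 h incubation with test chemical. Free iodide passes through a Dowex column and accelerates Sandell-Kolthoff Ce4+ reduction, read at 420 nm; run in triplicate.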

TTR (gene 7276) = experiment: CCTE_GLTED_hTTR_0.5uM: CCTE's human Transthyretin (hTTR) Inhibition Assay, with 0.5uM TTR, Great Lakes Toxicology and Ecology Division (GLTED) Lab (AID 2284320; active = hit-call score of the fitted dose curve at least 0.9, where 1 is the maximum; inactive = score below 0.9)
Method in brief: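 Probe (ANSA) displacement from 0.5 uM human transthyretin was followed by fluorescence (ex 380, em 475) after a 2 h incubation with chemical. Activity was scored as signal loss and fitted positively relative to DMSO.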

[3] = VALA_TUBHUV_Antagonist_TubuleLength: VALA Sciences human Umbilical Vein Endothelial Tubule Formation (TUBHUV) Antagonism Assay (AID 2284325)
Method in brief: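 Tubule length was imaged via CD31 immunofluorescence after a further 3-day compound exposure in 10 ng/ml VEGF, following 3-day pre-culture of HUVEC with HDF at 1:3. Vehicle 0.1% DMSO; suramin (100 uM) inhibition control.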

CCCCCCCCCC
outcome [1]: inactive | outcome [2]: inactive

NC(=O)NN=Cc1ccc([N+](=O)[O-])o1
AC50 (IYD (gene 389434)): 74.4 µM (active)

CCCCCCCCCCCCCCCCOS(=O)(=O)O
AC50 (IYD (gene 389434)): 32.7 µM (active)

O=S(=O)(O)CCC(F)(F)C(F)(F)C(F)(F)C(F)(F)C(F)(F)C(F)(F)F
AC50 (TTR (gene 7276)): 5.35 µM (active)

FC(F)=C(F)C(F)(F)C(F)(F)C(F)(F)C(F)(F)C(F)(F)C(F)(F)F
AC50 (TTR (gene 7276)): 62.1 µM (active)

CCCC(CCC)C(=O)O
outcome [3]: inactive

Cn1cc[nH]c1=S
outcome [2]: inactive
